Reference: PubChem BioAssay AID2158 (National Center for Advancing Translational Sciences (NCATS), 2009)
Records with an inconclusive call do not appear. Calls of active or inactive are those of the source. Calls come from the whole dose curve; as a rule, active = well fitted inhibition curve with a large enough effect; inconclusive = small, poorly fitted or top-dose-only effect; inactive = no such curve, though single readings can be large or run the other way.

Each compound was assayed against Cruzipain (Trypanosoma cruzi) (UniProt P25779) (assay: Confirmation qHTS Assay for Inhibitors of Cruzain). Conditions: purified cruzain, Z-FR-AMC fluorescence, 0.01% Triton.
Cruzipain (Trypanosoma cruzi), sequence (P25779 123-467 limits assumed): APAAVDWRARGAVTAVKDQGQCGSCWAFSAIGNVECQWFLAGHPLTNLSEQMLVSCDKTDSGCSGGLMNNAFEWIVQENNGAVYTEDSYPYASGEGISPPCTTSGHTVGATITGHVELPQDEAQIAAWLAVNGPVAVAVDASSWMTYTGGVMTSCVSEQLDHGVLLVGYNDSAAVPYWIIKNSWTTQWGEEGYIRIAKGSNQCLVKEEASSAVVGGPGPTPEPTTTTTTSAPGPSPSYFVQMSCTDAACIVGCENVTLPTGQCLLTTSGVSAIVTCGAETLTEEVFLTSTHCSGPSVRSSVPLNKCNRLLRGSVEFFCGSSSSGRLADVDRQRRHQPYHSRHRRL
Procedure, shortened: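 Reaction progress from the 60 s rise in AMC fluorescence (ex 360, em 450 nm) after adding 2 uM Z-FR-AMC. Before this, 1.5 nM cruzain sat 15 min at room temperature with compound in pH 5.5 acetate buffer with 5 mM DTT and 0.01% Triton X-100.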
Note: nearly all actives have a fitted effect of over 40% in size.
Potency is the fitted concentration of half-maximal effect.
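Throughout, for Activity change, negative = inhibition: plate controls were uninhibited enzyme control for no effect and buffer wells lacking enzyme for full effect.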

Activity change, negative = inhibition, inactive:
COc1ccc2cc3cc(C(=O)NCCCN4CCOCC4)oc3nc2c1 -114%, Cc1oc(=O)c(NC(=O)c2ccc(Cl)cc2)cc1C(=O)c1ccccc1 -10.8%, COc1ccc(/C=N/NC(=O)c2ccc(Br)cc2)cc1Cn1cc(Cl)cn1 -13.6%, N#Cc1c(-c2ccccc2)cc(-c2ccco2)c(C#N)c1N -11%, O=[N+]([O-])c1ccccc1S(=O)(=O)NCC1CCC(CNCC2CCc3ccccc3C2)CC1 (stereo unspecified) -5.24%, O=C(Nc1ccc(N2CCCC2)cc1)c1ccc(Br)o1 -25%, O=C(Cn1c2ccccc2c(=O)c2ccccc21)Nc1cccc(F)c1 -8.37%

Potency, active:
N#Cc1nc(Nc2ccccc2)nc(NC2CCCC2)n1 0.708 µM, CCn1cnc2c(Nc3ccc(CCC(=O)N=C(N)N)cc3)nc(C#N)nc21 35.5 µM, Cc1ccc(OCCn2c(CCNC(=O)C3CCCCC3)nc3ccccc32)cc1 0.1 µM, O=C(CNC(=O)c1ccccc1)OC(C(=O)Nc1ccc2c(c1)OCO2)c1ccccc1 (stereo unspecified) 8.91 µM, Cc1ccc(OCCCCn2c(CCNC(=O)C3CCCCC3)nc3ccccc32)cc1 1.12 µM, O=C(COC(=O)CNC(=O)c1ccccc1)Nc1ccccc1Cl 11.2 µM, CCN(CC)c1nc(C#N)nc(N2CCOCC2)n1 8.91 µM, CCCn1c2ccc(F)cc2c2nnc(SCCN3CCCCC3)nc21 12.6 µM, CC(C)N(CCC(=O)c1ccc2ccccc2c1)Cc1ccccc1 31.6 µM
